Laboratory results as given in PubChem BioAssay (EPA / NIEHS).
The source made the active and inactive calls. Rule for the calls: active = hit-call score of the fitted dose curve at least 0.9, where 1 is the maximum; inactive = score below 0.9.

Legend:
Conditions in all cases: mRNA level, 48 h; actives raise or lower the signal
[1] = read-out: Peroxisomal acyl-coenzyme A oxidase 1 (ACOX1) gene, ACOX1 (gene 51); experiment: LTEA_HepaRG_ACOX1: Life Technologies and Expression Analysis (LTEA) Assay for Peroxisomal acyl-coenzyme A oxidase 1 (ACOX1) gene using HepaRG (AID 2283467)
Outline: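 Differentiated human HepaRG cells were exposed in duplicate for 48 h in serum-free induction medium to eight half-log concentrations up to 100 uM in 0.5% DMSO. ACOX1 mRNA was then quantified by TaqMan qRT-PCR, normalized to ACTB, GAPDH and POLR2A.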

[2] = read-out: Alkaline Phosphatase, Placental (ALPP) gene, ALPP (gene 250); experiment: LTEA_HepaRG_ALPP: Life Technologies and Expression Analysis (LTEA) Assay for Alkaline Phosphatase, Placental (ALPP) gene using HepaRG (AID 2283468)
Outline: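 Using human liver HepaRG cells, chemicals are tested in duplicate over 48 h at half-log concentrations topping at 100 uM; phenobarbital 1 mM serves as induction control. ALPP mRNA change by qRT-PCR, bidirectional fit against vehicle.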

[3] = read-out: Bcl-2 (BAD) gene, BAD (gene 572); experiment: LTEA_HepaRG_BAD: Life Technologies and Expression Analysis (LTEA) Assay for Bcl-2 (BAD) gene using HepaRG (AID 2283469)
Outline: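 Differentiated human HepaRG cells in serum-free induction medium were exposed in duplicate for 48 h to eight concentrations (top 100 uM, half-log steps, 0.5% DMSO). BAD mRNA was quantified by qRT-PCR normalised to ACTB, GAPDH and POLR2A, with bidirectional fitting versus DMSO.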

[4] = read-out: Bcl-2 (BAX) gene, BAX (gene 581); experiment: LTEA_HepaRG_BAX: Life Technologies and Expression Analysis (LTEA) Assay for Bcl-2 (BAX) gene using HepaRG (AID 2283470)
Outline: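 HepaRG (human liver), 48 h exposure, duplicate wells. 8-pt curve, half-log from 100 uM, 0.5% DMSO. BAX transcript by TaqMan qRT-PCR; ACTB/GAPDH/POLR2A normalization; gain or loss vs DMSO baseline.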

[5] = read-out: adenosine kinase (ADK) gene, ADK (gene 132); experiment: LTEA_HepaRG_ADK: Life Technologies and Expression Analysis (LTEA) Assay for adenosine kinase (ADK) gene using HepaRG (AID 2283471)
Outline: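 HepaRG (human liver), 48 h chemical exposure, 8-pt half-log series, top 100 uM, 0.5% DMSO vehicle. Readout: ADK mRNA by qRT-PCR vs housekeeping genes; bidirectional curve fit relative to DMSO baseline.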

[6] = read-out: Alpha-fetoprotein (AFP) gene, AFP (gene 174); experiment: LTEA_HepaRG_AFP: Life Technologies and Expression Analysis (LTEA) Assay for Alpha-fetoprotein (AFP) gene using HepaRG (AID 2283472)
Outline: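 HepaRG, single lot; 48 h post-plating -> serum-free induction medium; cpd 8-pt, 100 uM top, half-log, 0.5% DMSO, duplicate, 48 h. RNA -> qRT-PCR AFP, norm ACTB/GAPDH/POLR2A. Bidirectional fit vs DMSO.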

BCL2L11 (gene 10018) = experiment: LTEA_HepaRG_BCL2L11: Life Technologies and Expression Analysis (LTEA) Assay for Bcl-2 (BCL2L11) gene using HepaRG (AID 2283473)
Outline: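 Human hepatic HepaRG cultures are treated 48 h with test chemicals (maximum 100 uM, 0.5% DMSO vehicle). Expression of BCL2L11 is measured by qRT-PCR against ACTB, GAPDH and POLR2A, with activity in either direction scored relative to vehicle.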

[7] = read-out: Apolipoprotein A-V (APOA5) gene, APOA5 (gene 116519); experiment: LTEA_HepaRG_APOA5: Life Technologies and Expression Analysis (LTEA) Assay for Apolipoprotein A-V (APOA5) gene using HepaRG (AID 2283474)
Outline: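 Concentration-response of APOA5 expression in HepaRG: eight half-log doses to 100 uM, 48 h, qRT-PCR normalized to ACTB/GAPDH/POLR2A, bidirectional fitting with 0.5% DMSO as baseline.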

[8] = read-out: Bcl-2 (BID) gene, BID (gene 637); experiment: LTEA_HepaRG_BID: Life Technologies and Expression Analysis (LTEA) Assay for Bcl-2 (BID) gene using HepaRG (AID 2283476)
Outline: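 Transcript levels of BID, measured by qRT-PCR and normalized to three housekeeping genes, were fitted bidirectionally against DMSO controls. Cells were HepaRG, dosed 48 h at up to 100 uM.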

[9] = read-out: Cytochrome P450 (CYP24A1), CYP24A1 (gene 1591); experiment: LTEA_HepaRG_CYP24A1: Life Technologies and Expression Analysis (LTEA) Assay for Cytochrome P450 (CYP24A1) using HepaRG (AID 2283478)
Outline: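 Gene expression of CYP24A1 by TaqMan qRT-PCR in HepaRG after 48 h treatment, highest concentration 100 uM; activity fitted in both directions relative to DMSO vehicle.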

[10] = read-out: Cytochrome P450 (CYP1A2), CYP1A2 (gene 1544); experiment: LTEA_HepaRG_CYP1A2: Life Technologies and Expression Analysis (LTEA) Assay for Cytochrome P450 (CYP1A2) using HepaRG (AID 2283479)
Outline: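 In duplicate wells, HepaRG cultures maintained in 0.5% DMSO were treated 48 h across an 8-point, half-log series topping at 100 uM; phenobarbital (1 mM) served as induction control. Expression was read by qRT-PCR.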

[11] = read-out: cysteine-aspartic acid protease (CASP8), CASP8 (gene 841); experiment: LTEA_HepaRG_CASP8: Life Technologies and Expression Analysis (LTEA) Assay for cysteine-aspartic acid protease (CASP8) using HepaRG (AID 2283480)
Outline: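 Differentiated human HepaRG cells, plated 48 h then switched to serum-free induction medium, were exposed in duplicate for 48 h to 8 half-log concentrations up to 100 uM in 0.5% DMSO. CASP8 mRNA was quantified by qRT-PCR, normalized to ACTB/GAPDH/POLR2A.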

[12] = read-out: Cytochrome P450 (CYP2B6), CYP2B6 (gene 1555); experiment: LTEA_HepaRG_CYP2B6: Life Technologies and Expression Analysis (LTEA) Assay for Cytochrome P450 (CYP2B6) using HepaRG (AID 2283481)
Outline: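 Human HepaRG, 48 h dosing, 0.5% DMSO vehicle, top dose 100 uM. CYP2B6 transcript by qRT-PCR, housekeeping-normalized, bidirectional curve fit.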

[13] = read-out: Cytochrome P450 2C19 (Homo sapiens) (UniProt P33261); experiment: LTEA_HepaRG_CYP2C19: Life Technologies and Expression Analysis (LTEA) Assay for CYP2C19 using HepaRG (AID 2283482)
Outline: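 Endpoint: CYP2C19 mRNA change, bidirectional fit vs 0.5% DMSO. Cells: HepaRG, 48 h exposure, eight-point series topping at 100 uM. Quantitation: qRT-PCR normalized to ACTB, GAPDH, POLR2A.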

CYP2C8 (gene 1558) = experiment: LTEA_HepaRG_CYP2C8: Life Technologies and Expression Analysis (LTEA) Assay for CYP2C8 using HepaRG (AID 2283483)
Outline: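 Differentiated human HepaRG cells were exposed for 48 h in serum-free induction medium to eight half-log concentrations up to 100 uM in 0.5% DMSO, in duplicate. CYP2C8 mRNA was measured by TaqMan qRT-PCR, normalized to ACTB, GAPDH and POLR2A, and fitted bidirectionally against DMSO.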

CYP2C9 (gene 1559) = experiment: LTEA_HepaRG_CYP2C9: Life Technologies and Expression Analysis (LTEA) Assay for CYP2C9 using HepaRG (AID 2283484)
Outline: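 Differentiated human HepaRG cells were exposed 48 h in serum-free induction medium to eight half-log concentrations up to 100 uM in 0.5% DMSO. CYP2C9 mRNA was measured by qRT-PCR, normalized to ACTB, GAPDH and POLR2A, and fitted bidirectionally against DMSO.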

CYP2E1 (gene 1571) = experiment: LTEA_HepaRG_CYP2E1: Life Technologies and Expression Analysis (LTEA) Assay for CYP2E1 using HepaRG (AID 2283485)
Outline: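 Human liver line HepaRG, plated 48 h, then serum-free induction medium + chemical x 48 h; 8-pt CRC from 100 uM, half-log, 0.5% DMSO, n=2. Readout: CYP2E1 mRNA qRT-PCR vs ACTB/GAPDH/POLR2A; bidirectional fit vs DMSO.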

CYP4A11 (gene 1579) = experiment: LTEA_HepaRG_CYP4A11: Life Technologies and Expression Analysis (LTEA) Assay for CYP4A11 using HepaRG (AID 2283486)
Outline: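 Human hepatic HepaRG cultures receive duplicate 48 h exposures across a concentration-response series topping at 100 uM. Expression changes in CYP4A11 are measured by qRT-PCR relative to DMSO controls.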

[14] = read-out: Cytochrome P450 3A4 (Homo sapiens) (UniProt P08684); experiment: LTEA_HepaRG_CYP3A4: Life Technologies and Expression Analysis (LTEA) Assay for CYP3A4 using HepaRG (AID 2283487)
Outline: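 CYP3A4 transcript measured by TaqMan qRT-PCR and normalized to three housekeeping genes after 48 h chemical exposure of human HepaRG cells. Top concentration 100 uM, half-log steps, 0.5% DMSO vehicle; gain or loss fitted against DMSO baseline.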

[15] = read-out: DNA damage-inducible transcript 3 (DDIT3), DDIT3 (gene 1649); experiment: LTEA_HepaRG_DDIT3: Life Technologies and Expression Analysis (LTEA) Assay for DNA damage-inducible transcript 3 (DDIT3) using HepaRG (AID 2283488)
Outline: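 HepaRG plated 48 h, switched to serum-free induction medium, dosed 48 h (100 uM top, half-log, 8 pts, 0.5% DMSO, n=2); RNA isolated; DDIT3 by qRT-PCR; bidirectional curve fit vs DMSO.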

Measured: AC50

Sequence of Cytochrome P450 2C19 (Homo sapiens) (P33261 whole entry, looked up): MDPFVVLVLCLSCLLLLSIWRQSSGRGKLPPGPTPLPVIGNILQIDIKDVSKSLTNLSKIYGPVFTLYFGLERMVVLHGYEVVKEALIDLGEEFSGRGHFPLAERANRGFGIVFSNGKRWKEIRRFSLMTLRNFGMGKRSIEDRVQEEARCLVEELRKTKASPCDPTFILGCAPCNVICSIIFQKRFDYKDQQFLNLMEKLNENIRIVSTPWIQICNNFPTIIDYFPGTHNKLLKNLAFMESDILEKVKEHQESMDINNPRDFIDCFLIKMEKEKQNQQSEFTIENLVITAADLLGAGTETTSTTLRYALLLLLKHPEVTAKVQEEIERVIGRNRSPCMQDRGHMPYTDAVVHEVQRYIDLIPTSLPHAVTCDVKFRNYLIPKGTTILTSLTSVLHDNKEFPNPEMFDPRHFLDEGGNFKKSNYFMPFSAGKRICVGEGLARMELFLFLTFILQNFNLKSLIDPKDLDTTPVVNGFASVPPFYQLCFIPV
Sequence of Cytochrome P450 3A4 (Homo sapiens) (P08684 whole entry, looked up): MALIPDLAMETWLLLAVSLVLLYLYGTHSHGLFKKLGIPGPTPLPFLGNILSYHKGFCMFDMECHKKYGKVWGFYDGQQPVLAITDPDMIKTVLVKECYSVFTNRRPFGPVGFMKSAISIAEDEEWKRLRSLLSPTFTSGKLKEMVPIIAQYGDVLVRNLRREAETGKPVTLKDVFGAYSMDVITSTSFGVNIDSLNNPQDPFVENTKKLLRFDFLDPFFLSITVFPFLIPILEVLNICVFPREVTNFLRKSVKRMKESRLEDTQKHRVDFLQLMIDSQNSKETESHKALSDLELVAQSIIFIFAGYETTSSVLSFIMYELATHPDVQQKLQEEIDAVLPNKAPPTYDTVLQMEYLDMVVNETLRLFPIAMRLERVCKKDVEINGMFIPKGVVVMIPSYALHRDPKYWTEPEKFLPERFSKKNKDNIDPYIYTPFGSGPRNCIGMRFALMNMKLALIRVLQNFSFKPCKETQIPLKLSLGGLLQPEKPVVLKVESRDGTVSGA

CC(C)(C)c1ccccc1O
inactive: [1] | [2] | [3] | [4] | [5] | [6] | BCL2L11 (gene 10018) | [7] | [8] | [9] | [10] | [11] | CYP2C9 (gene 1559) | CYP4A11 (gene 1579) | [15]
active: [12] 1.63 µM | [13] 1.47 µM | CYP2C8 (gene 1558) 6.35 µM | CYP2E1 (gene 1571) 15.1 µM | [14] 12.6 µM

COc1ccccc1N
inactive: [1] | [2] | [3] | [4] | [5] | [6] | BCL2L11 (gene 10018) | [7] | [8] | [9] | [10] | [11] | [13] | CYP2C8 (gene 1558) | CYP2C9 (gene 1559) | CYP2E1 (gene 1571) | CYP4A11 (gene 1579) | [14] | [15]
active: [12] 24.3 µM

Clc1cccc(Cl)c1
inactive: [1] | [2] | [3] | [4] | [5] | [6] | BCL2L11 (gene 10018) | [7] | [8] | [9] | [10] | [11] | [12] | [13] | CYP2C8 (gene 1558) | CYP2C9 (gene 1559) | CYP2E1 (gene 1571) | CYP4A11 (gene 1579) | [14] | [15]

O=C(N[C@H]1CN2CCC1CC2)c1ccc2c(c1)OCCO2
inactive: [1] | [2] | [3] | [4] | [5] | [6] | BCL2L11 (gene 10018) | [7] | [8] | [9] | [10] | [11] | [12] | [13] | CYP2C8 (gene 1558) | CYP2C9 (gene 1559) | CYP2E1 (gene 1571) | CYP4A11 (gene 1579) | [14] | [15]

O=C(O)C1(c2ccc3c(c2)OC[C@H](Cc2ccc(-c4ccccc4)cc2)[C@H]3O)CCCC1
active: [1] 91.7 µM | [4] 66.2 µM | [10] 25 µM | CYP2E1 (gene 1571) 84.5 µM | [14] 4.6 µM | [15] 50 µM
inactive: [2] | [3] | [5] | [6] | BCL2L11 (gene 10018) | [7] | [8] | [9] | [11] | [12] | [13] | CYP2C8 (gene 1558) | CYP2C9 (gene 1559) | CYP4A11 (gene 1579)

CCCCCCCCCCCCc1cccc(S(=O)(=O)O)c1
active: [10] 45 µM | [13] 22.7 µM | CYP2C8 (gene 1558) 45 µM | CYP4A11 (gene 1579) 21.6 µM | [14] 18.9 µM | [15] 45 µM
inactive: [1] | [2] | [3] | [4] | [5] | [6] | BCL2L11 (gene 10018) | [7] | [8] | [9] | [11] | [12] | CYP2C9 (gene 1559) | CYP2E1 (gene 1571)

Oc1c(Cl)cc(Cl)cc1Cl
inactive: [1] | [2] | [3] | [4] | [5] | [6] | BCL2L11 (gene 10018) | [7] | [8] | [15]
active: [11] 50 µM
